Bioassay records deposited in PubChem by National Center for Advancing Translational Sciences (NCATS).
IL-1B inflam inh: qHTS for Inhibitors of Inflammasome Signaling: IL-1-beta AlphaLISA Primary Screen; THP-1 LPS/ATP IL-1B secretion, AlphaLISA, 16 h; stronger effect = lower value; activity change, % at 57.5 µM; hit rate 4.7% among 360,000; AID 743279, 2014; in the data active means activity change below about -50%; inconclusive means mostly about -30% to -49%
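Secreted IL-1B measured by AlphaLISA bead assay after 16 h compound exposure of THP-1 cells; compounds (final up to 57.5 uM) added 1 h before LPS (250 ng/mL) and ATP (1.25 mM) stimulation; lower signal means less secretion.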
MCF10A rereplic: A quantitative high throughput screen for small molecules that induce DNA re-replication in MCF 10a normal breast cells; MCF 10A DNA re-replication, Hoechst nuclear intensity, 48 h; hit rate 2.9% among 350,000; Potency, µM (top dose mostly 46.1 µM), most hits filed as activators; further: nearly all actives have a fitted effect of over 50% in size
TDP1 cell noCPT: qHTS for Inhibitors of human tyrosyl-DNA phosphodiesterase 1 (TDP1): qHTS in cells in absence of CPT. DT40 Tdp1-/- hTDP1 cells, no CPT, ATP luminescence, 48 h. hit rate 15% among 420,000. Potency, µM (doses to about 46.2 µM), hits mostly inhibitors; further: nearly all actives have a fitted effect of over 55% in size
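A cellular qHTS used chicken DT40 cells lacking endogenous Tdp1 but carrying stably transfected human TDP1. Compounds were applied without camptothecin, and cell growth kinetics were judged by ATP-dependent luminescence after ≥48 hr.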
SW480 rerep: A quantitative high throughput screen for small molecules that induce DNA re-replication in SW480 colon adenocarcinoma cells; hit rate 1.8% among 340,000; SW480 DNA re-replication, Hoechst DNA content imaging, 48 h; Potency, µM (titrated, usually from 46.1 µM), actives largely listed as activators; further: nearly all actives have a fitted effect of over 55% in size
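SW480 cells exposed to compounds for 48 hr at 37 C, 5% CO2, then Hoechst-stained 40 min. Nuclear DNA content imaged by fluorescence scanning (405 nm excitation, 500-530 nm emission); re-replication scored as increased high-intensity nuclei.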
BCR signal inh: qHTS Assay to Find Inhibitors of Chronic Active B-Cell Receptor Signaling; ABC-DLBCL IkBa-CBG/CBR reporter, luminescence ratio, 4 h; Potency, µM (top dose mostly 46.1 µM), most hits filed as inhibitors; hit rate 0.05% among 340,000; active means well fitted inhibition curve with a large enough effect in the signal ratio, with a control signal flat, not every such curve was filed as active; inconclusive means small, poorly fitted or top-dose-only effect, or effect the other way, or a change in a side signal; the % refers to the signal ratio
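Concentration-response series (up to 46 uM) were applied to TMD8 dual-reporter cells for 4 h at 37C with doxycycline. Green/red ratio, after filter-overlap correction, defined %Activity; red signal alone was normalised to basal cells and zero luminescence.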
DT40 TDP1 CPT: qHTS for Inhibitors of human tyrosyl-DNA phosphodiesterase 1 (TDP1): qHTS in cells in presence of CPT | Potency, µM (series often up to 46.2 µM), most hits filed as inhibitors | chicken DT40 Tdp1-/-;hTDP1 cells + 20 nM CPT, ATP luminescence, 48 h | AID 686979, 2013 | hit rate 12% among 420,000; further: nearly all actives have a fitted effect of over 55% in size
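Chicken DT40 Tdp1-/- cells stably complemented with human TDP1 were seeded at 400 cells/well in medium containing 20 nM camptothecin, exposed to pin-transferred compounds, and grown at 37 °C for at least 48 hr. Viability was read as ATP luminescence.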
Each line names hits and unclear results; the compound was inactive in the other large screens. Hits are enriched below; roughly 19% of the tested compounds scored in any of these assays. Unless noted, the call rests on the fitted dose curve; in most records, active means well fitted curve in the direction sought with a large enough effect; inconclusive means small, poorly fitted or top-dose-only effect, or another doubt; inactive means no such curve, though single readings can be large; an effect the other way counts as inactive or inconclusive.

Cc1cc2n(n1)CCC(=O)N2Cc1ccc(C(=O)Nc2cccc(C(F)(F)F)c2)cc1	TDP1 cell noCPT 14.6µM, DT40 TDP1 CPT 14.6µM (no result: IL-1B inflam inh, MCF10A rereplic, SW480 rerep, BCR signal inh)
CC1(C(=O)Nc2cccc(C#N)c2)CCN1C(=O)c1ccccc1CCc1ccccc1 (centres undefined)	TDP1 cell noCPT 23µM, DT40 TDP1 CPT inconclusive (no result: MCF10A rereplic, SW480 rerep, BCR signal inh)
O=C1CC(c2ccccc2)=Nc2ccccc2N1	none
Cn1cc(CNCc2ccc(OC(F)(F)F)cc2)c(-c2ccc3c(c2)OCCO3)n1	MCF10A rereplic inconclusive, TDP1 cell noCPT 2.6µM, DT40 TDP1 CPT 7.3µM
COc1ccc(-c2nn3c(-c4ccccn4)nnc3s2)cc1OC	IL-1B inflam inh -51.0, DT40 TDP1 CPT inconclusive
COc1cccc(C(=O)c2ccncc2C(=O)O)c1OC	none (no result: MCF10A rereplic, SW480 rerep, BCR signal inh)
CC[C@H]1C(=O)[C@@H](Cc2ccccc2)[C@@H]2CCN3C(=O)CCC[C@H]1[C@H]23	SW480 rerep inconclusive (no result: BCR signal inh)
O[C@H]1CN(CC2CCCCC2)[C@@H](c2ccc(Cl)cc2)C[C@@H]1n1cc(-c2ccc(F)cc2)nn1	TDP1 cell noCPT 20.6µM, DT40 TDP1 CPT inconclusive (no result: MCF10A rereplic, SW480 rerep, BCR signal inh)
COc1ccccc1-c1cc(C(F)(F)F)nc(S(C)(=O)=O)n1	IL-1B inflam inh -109.0, MCF10A rereplic 4.11µM, TDP1 cell noCPT 5.8µM, SW480 rerep inconclusive, BCR signal inh inconclusive, DT40 TDP1 CPT 3.66µM
CCOCCCNC(=O)CN1C(=O)NC(Cc2c[nH]c3ccccc23)C1=O (centres undefined)	none
O=C(CSc1nncs1)NCc1ccc(F)cc1	none
CC(=O)Nc1ccc(OS(=O)(=O)c2ccc([N+](=O)[O-])cc2)cc1	TDP1 cell noCPT 16.4µM, DT40 TDP1 CPT 18.4µM
CC(C)(C)c1ccc(C(=O)N2CCC2(C)C(=O)NCc2ccc3c(c2)OCO3)cc1 (centres undefined)	TDP1 cell noCPT 9.2µM, DT40 TDP1 CPT 11.6µM (no result: MCF10A rereplic, SW480 rerep, BCR signal inh)
Cc1sc2nc(CSCC(=O)Nc3ccc(N4CCOCC4)cc3)[nH]c(=O)c2c1C	TDP1 cell noCPT inconclusive, DT40 TDP1 CPT inconclusive
CCOc1ccc(CCNC(=O)c2ccc3nc(CC)c(CC)nc3c2)cc1	TDP1 cell noCPT inconclusive, DT40 TDP1 CPT inconclusive
COc1ccc2c(c1)OC[C@H]1[C@H]2N2C(=O)c3cc(C)ccc3NC(=O)[C@@]2(C)[C@H]1c1ccccc1	IL-1B inflam inh inconclusive, MCF10A rereplic inconclusive, TDP1 cell noCPT inconclusive, SW480 rerep 10µM, BCR signal inh inconclusive, DT40 TDP1 CPT 16µM
COc1ccc(-c2sc3ccc(N4CCOCC4)cc3c2C#CC2(O)CCCCC2)cc1	MCF10A rereplic inconclusive, TDP1 cell noCPT inconclusive, SW480 rerep inconclusive, DT40 TDP1 CPT inconclusive
Cc1ccc(S(=O)(=O)Oc2ccc(/C=C3/N=C(c4ccccc4)OC3=O)cc2)cc1	IL-1B inflam inh inconclusive, TDP1 cell noCPT inconclusive, DT40 TDP1 CPT inconclusive
C/C(=N\N(Cc1ccccc1)c1ccccc1)c1cccnc1	IL-1B inflam inh -51.2, TDP1 cell noCPT inconclusive, DT40 TDP1 CPT inconclusive
Cc1cc(C)cc(OCC(=O)Nc2ccccc2N2CCCCC2)c1	MCF10A rereplic 8.2µM, TDP1 cell noCPT inconclusive, SW480 rerep inconclusive, DT40 TDP1 CPT inconclusive
CN(C)S(=O)(=O)c1cccc(NC(=S)NNC(=O)c2cc3ccccc3cc2O)c1	TDP1 cell noCPT inconclusive, BCR signal inh inconclusive, DT40 TDP1 CPT inconclusive
Cc1noc(NS(=O)(=O)c2ccc(NC(=O)c3ccccc3NS(=O)(=O)c3ccc(F)cc3)cc2)c1C	none
COc1ccc(CCN2C(=O)C(Oc3ccccc3C)C2c2ccc3c(c2)OCO3)cc1 (centres undefined)	IL-1B inflam inh inconclusive, MCF10A rereplic inconclusive, TDP1 cell noCPT 16µM, DT40 TDP1 CPT 15µM
NC(CCc1ccccc1)c1csc(NC(=O)NCC2CCCCC2)n1 (centres undefined)	IL-1B inflam inh inconclusive, TDP1 cell noCPT 15µM, DT40 TDP1 CPT 15µM (no result: MCF10A rereplic, SW480 rerep, BCR signal inh)
